Test [1] is described as follows: inhibitors of TNFa-induced NFkB p65 translocation, primary screen, imaging, HUVEC, MLSMR starter and 10KST1 sets (AID 438;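 active = inhibition above 20% together with a positive visual image hit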;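 also: compound added about 3h40 before a 20 min TNFalpha stimulation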;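 as to inhibition: signal is the nuclear over cytoplasmic p65 intensity ratio per well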). To be noted: HUVEC TNFa-induced p65 nuclear translocation; cell count: measured here: nuclei count (cytotoxicity indicator), at 2.08 µM; inhibition: at 2 µM, stronger effect = higher value, 0% TNFa-plus-vehicle, 100% no-TNFa wells.
Test [2] in a line: reduction of polyQ htt aggregates in cells – imaging, exon1htt(103Q)mCFP cells, high-content imaging, primary screen (AID 483;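 active = visual image review flags a hit and inhibition of aggregation exceeds 20%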;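 also: compound exposure lasted 3 days before fixation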;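 as to nuclei count: percent of the per-plate median nuclei count of sample wells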). The conditions noted are these: exon1htt(103Q)mCFP cell line, aggregate imaging, at 2 µM; inhibition of aggregation: stronger effect = higher value; nuclei count: measured here: cell count, toxicity.
The nature of test [3]: endothelial E-selectin expression blockers – imaging, HUVEC, immunofluorescence, MLSMR starter and 10KST1 sets, primary screen (AID 487;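 active = visually confirmed hit in the image check and inhibition above 20%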;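 as to inhibition: signal is fraction of cell area covered by stained E-selectin grains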;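 as to nuclei count: 100% = median nuclei count of all wells on the same plate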). To be noted: HUVEC TNFalpha-induced E-selectin immunofluorescence imaging, at 2 µM; inhibition: stronger effect = higher value; nuclei count: measured here: cell number, toxicity.
Test [4] can be described thus: Primary imaging screen for DUSP6 inhibitors that restore phospho-Erk in transfected HeLa cells, chemical complementation (AID 609;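 active = compounds giving at least 50% inhibition in the cell-based MKP-3 phosphatase rescue imaging test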;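 as to inhibition: phospho-Erk level distribution per well compared with pooled transfected vehicle control wells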). To be noted: HeLa MKP-3 transfected, phospho-Erk imaging KS statistic, at 10 µM, cells stimulated with TPA for 15 min.
In test [5] the target is Dual specificity protein phosphatase 6 (Homo sapiens) (UniProt Q16828). The test is described as above. To be noted: HeLa MKP-3 transfected, phospho-Erk imaging KS statistic; at 10 µM; stronger effect = higher value; cells stimulated with TPA for 15 min.
The target in test [6] is Voltage-gated potassium channel subunit beta-2 (Rattus norvegicus) (UniProt P62483). Put plainly: inhibitors of rat Kvbeta2 reductase activity – biochemical, NADPH fluorescence, primary screen (AID 622;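 active = fluorescence slope higher than the sample average by over 3 SD, cut at about -0.22 in these data, passing the limit was not always enough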;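 also: slope of raw intensity against log time taken from 70 to 1610 s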). To be noted: recombinant KvBeta, 4-cyanobenzaldehyde reduction, at 10 µM, stronger effect = higher value.
Test [7] has the same target. Put plainly: enhancers of rat Kvbeta2 NADPH turnover – biochemical, NADPH fluorescence, primary screen (AID 623;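 active = NADPH fluorescence slope more negative than the mean of all samples by about 3 SD, 99.7% confidence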;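 also: fluorescence intensity change per second fitted from 20 to 320 s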). To be noted: Recombinant KvBeta, NADPH fluorescence decrease slope, 10 min; at 10 µM; stronger effect = lower value.
The target of test [8] is Alpha-2C adrenergic receptor (Homo sapiens) (UniProt P18825). The experiment in a line: compounds altering alpha2C-coupled GIRK flux – cell-based, HEK293 alpha2C/GIRK1/2, thallium flux, primary screen (AID 624;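 active = fluorescence slope after compound addition differing from the mean of all screened samples at 99.7% confidence, in either direction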;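 also: slope of fluorescence ratio to pre-addition baseline per second over 15 to 24 s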). The conditions noted are these: thallium flux BTC fluorescence, at 10 µM, actives lie on both sides.
The nature of test [9]: inhibitors of larval lipid processing in zebrafish, primary screen, whole organism, PED6 fluorescence, gall bladder and intestine (AID 686;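 active = a full or partial loss of lipid-probe fluorescence in the fish gall bladder, intestine or both, judged by eye; inactive = no fluorescence loss, or compound toxic to the fish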;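 also: larvae 5 to 7 days old with five fish per well; signal comes from phospholipase A2 cleavage of quenched PED6 carried via bile; overnight exposure to compound and PED6 before scoring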). To be noted: Zebrafish larvae PED6 lipid processing, fluorescence scoring; screened at 20 µM (by protocol).
Test [10] can be described thus: loss of swimming-algae plug formation – whole organism, Chlamydomonas reinhardtii, WT vs cilia-less mutant, absorbance, 96-well, primary screen (AID 463189).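 Also: 0% = wild type cc124 cells in DMSO and 100% = ciliumless bld1 mutant cells.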 To be noted: Chlamydomonas reinhardtii gravitaxis, OD600 absorbance, 2 days; at 10 µM; stronger effect = higher value.
Test [11] in a line: blockers of RIG-like receptor reporter activation – cell-based, Sendai virus stimulus, luciferase, 10K MLSCN set, TLR/RLR signaling modifier project, primary screen (AID 602276;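 active = inhibition at or above 50% at 10 µM; inactive = inhibition below 50%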;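 also: firefly luciferase from ISG56 promoter only with Renilla not read in this screen; 0% = Sendai virus plus DMSO and 100% = medium plus DMSO without virus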). The conditions noted are these: HEK293 RL24 IRF3 luciferase reporter, at 10 µM, stronger effect = higher value.
The nature of test [12]: TLR3 IRF3 reporter activation blockers – cell-based, poly I:C stimulus, luciferase, 10K MLSCN set, primary screen (AID 602277;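 active = inhibition of the reporter signal at or above 50%; inactive = inhibition below 50%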). To be noted: HEK293-TLR3 RL24 IRF3 luciferase reporter, at 10 µM, stronger effect = higher value.
[13] abbreviates: measured here: cell density z-score.
Setting [14] is: measured here: nuclear c-Myc green intensity z-score.
Setting [15] is: measured here: nuclear pErk red intensity z-score, stronger effect = higher value.

We go through 6 compounds from PubChem BioAssay.

Where “and” joins values, the source holds several entries; their conditions need not be identical. Equal entries are not always repeated. Calls of active or inactive are those of the source.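 The calls were made as follows, unless noted: active = inhibition at or above 50% relative to wild type and mutant plate controls; inactive = inhibition below 50%.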

Alpha-2C adrenergic receptor (Homo sapiens), sequence (P18825 whole entry, looked up): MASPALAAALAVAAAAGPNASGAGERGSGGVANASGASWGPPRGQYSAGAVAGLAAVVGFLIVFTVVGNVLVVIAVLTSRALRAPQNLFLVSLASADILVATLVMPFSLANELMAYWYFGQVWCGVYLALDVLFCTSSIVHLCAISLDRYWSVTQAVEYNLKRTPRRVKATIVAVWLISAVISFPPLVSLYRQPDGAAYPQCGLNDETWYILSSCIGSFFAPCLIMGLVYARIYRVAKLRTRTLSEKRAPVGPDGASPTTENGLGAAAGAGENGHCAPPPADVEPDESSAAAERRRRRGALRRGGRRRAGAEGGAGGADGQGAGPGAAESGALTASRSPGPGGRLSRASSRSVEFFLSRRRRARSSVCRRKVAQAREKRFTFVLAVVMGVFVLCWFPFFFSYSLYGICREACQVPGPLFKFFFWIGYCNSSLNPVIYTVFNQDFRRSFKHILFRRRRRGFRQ
Dual specificity protein phosphatase 6 (Homo sapiens), sequence (Q16828 whole entry, looked up): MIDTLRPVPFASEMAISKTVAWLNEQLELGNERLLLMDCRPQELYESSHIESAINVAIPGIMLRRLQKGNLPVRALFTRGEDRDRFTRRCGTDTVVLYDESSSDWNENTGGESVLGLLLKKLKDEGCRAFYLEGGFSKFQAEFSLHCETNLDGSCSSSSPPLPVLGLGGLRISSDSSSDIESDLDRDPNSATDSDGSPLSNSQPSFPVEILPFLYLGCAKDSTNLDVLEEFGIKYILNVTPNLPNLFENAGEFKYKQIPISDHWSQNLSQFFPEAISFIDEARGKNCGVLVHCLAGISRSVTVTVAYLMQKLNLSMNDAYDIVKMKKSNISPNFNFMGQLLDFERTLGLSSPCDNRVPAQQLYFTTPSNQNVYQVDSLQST
Voltage-gated potassium channel subunit beta-2 (Rattus norvegicus), sequence (P62483 whole entry, looked up): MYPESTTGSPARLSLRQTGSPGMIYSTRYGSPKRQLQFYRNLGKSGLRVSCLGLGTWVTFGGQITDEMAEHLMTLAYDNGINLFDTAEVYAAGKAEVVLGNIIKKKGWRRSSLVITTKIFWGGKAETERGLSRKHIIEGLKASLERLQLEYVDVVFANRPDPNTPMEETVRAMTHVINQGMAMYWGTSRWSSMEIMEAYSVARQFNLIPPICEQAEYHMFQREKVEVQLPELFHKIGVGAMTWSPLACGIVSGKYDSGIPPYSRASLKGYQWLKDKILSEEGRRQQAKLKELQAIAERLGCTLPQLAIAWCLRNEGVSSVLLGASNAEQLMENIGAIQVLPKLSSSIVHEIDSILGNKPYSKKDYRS

For the compound `O=C(O)CC1SC(=Nc2cccc(C(F)(F)F)c2)NC1=O` (configuration not stated), the cell count in [1] was 447. In addition, the inhibition in test [1] is -2.2% (inactive); in test [3], -42.6% (inactive); in [5], 3.42% (inactive); in [10] it was 34.2% (inactive); in test [11], 19.6% (inactive); in [12], 19.9% (inactive). Further, in test [2], the inhibition of aggregation was 3.4% (inactive). Also, the nuclei count amounted to 95.3% in [2] and 105% in [3]. The z-score in [4] (setting [13]) was -0.141; in [4] (setting [14]), 1.56; in test [4] (setting [15]) it was 0.654. Further, the fluorescence slope in test [6] was -0.448 (inactive). Further, in test [7], the NADPH fluorescence slope was 1.4e-05 (inactive). Moreover, the slope in test [8] is 0.0048 (inactive). Besides, the result in test [9] was inactive.

As for `COC(=O)CSc1nc(C)c(C(C)=O)cc1C#N`, the cell count in [1] was 505. In addition, the inhibition in test [1] was -8.8% (inactive); in [3] it was -16.5% (inactive); in [5] it was -8.95% (inactive); in test [10], 13.8% (inactive); in test [11] it was 3.96% (inactive); in test [12], -12.7% (inactive). The inhibition of aggregation in [2] was 5.5% (inactive). The nuclei count in test [2] stood at 86.1%; in [3] it was 136%. For the same compound, the z-score was -0.468 in test [4] (setting [13]), -1.01 in test [4] (setting [14]) and -0.0332 in [4] (setting [15]). Besides, the fluorescence slope in test [6] was -0.376 (inactive). Further, the NADPH fluorescence slope in test [7] is -3.7e-05 (inactive). For the same compound, the slope in [8] is 0.00524 (inactive). Moreover, the compound was classed as inactive in test [9].

Regarding `CCCCCC(=O)O[C@]1(C(C)=O)CC[C@H]2[C@@H]3CCC4=CC(=O)CC[C@]4(C)[C@H]3CC[C@@]21C`, in [1], the cell count is 601. In addition, the inhibition in [1] is -6.9% (inactive); in test [3] it was -58.2% (inactive); in [5], 13.3% (inactive); in [10] it was 3.11% (inactive); in test [11] it was 0.124% (inactive); in [12], 48% (inactive). In test [2], the inhibition of aggregation was 2.3% (inactive). Further, the nuclei count in test [2] was determined as 104%; in [3] it was 122%. In addition, the z-score was -1.27 in [4] (setting [13]), -0.399 in [4] (setting [14]) and 1.24 in test [4] (setting [15]). Moreover, the fluorescence slope in [6] was -0.444 (inactive). Further, the NADPH fluorescence slope in test [7] was -6.6e-05 (inactive). In addition, the slope in test [8] is 0.00545 (inactive). In addition, in test [9], the call was inactive.

In the case of `O=C(CCNNC(=O)c1ccncc1)NCc1ccccc1`, in test [1], the cell count amounted to 595. In addition, the inhibition in test [1] was 2.2% (inactive); in test [3], -81.8% (inactive); in [5], 8% (inactive); in [10], 4.6% (inactive) and 1.15% (inactive); in test [11] it was -7.31% (inactive); in test [12], 21.4% (inactive). Further, in test [2], the inhibition of aggregation was -4.6% (inactive). Besides, the nuclei count in [2] worked out at 104%; in [3], 117%. The z-score in [4] (setting [13]) is -1.05; in test [4] (setting [14]) it was -0.737; in test [4] (setting [15]), 0.12. For the same compound, the fluorescence slope in [6] was -0.485 (inactive). The NADPH fluorescence slope in [7] was -7.6e-05 (inactive). For the same compound, the slope in [8] is 0.00448 (inactive). The compound was called inactive in test [9].

For the compound `COC(=O)c1cc(Br)c(=O)n(Cc2cccnc2)c1`, the cell count in [1] stood at 578. For the same compound, the inhibition in test [1] was 3% (inactive); in [3], -15.9% (inactive); in test [5], -3.5% (inactive); in test [10], -26.1% (inactive); in test [11], 9.75% (inactive); in [12], 17.7% (inactive). Further, the inhibition of aggregation in test [2] is -10.7% (inactive). The values for the nuclei count in test [2] and in [3] were 108% and 109%, respectively. Further, the z-score in test [4] (setting [13]) is -0.222; in test [4] (setting [14]), 1.1; in test [4] (setting [15]), -1.83. Further, the fluorescence slope in test [6] is -0.545 (inactive). Also, in test [7], the NADPH fluorescence slope was -2.2e-05 (inactive). For the same compound, the slope in [8] is 0.00588 (inactive). For the same compound, the compound was classed as inactive in test [9].

For `Cc1nc(-c2coc3cc(OCC(=O)O)ccc3c2=O)cs1`, the cell count in test [1] amounted to 642. For the same compound, the inhibition in test [1] was -9% (inactive); in [3], -136% (inactive); in [5] it was 11.9% (inactive); in test [10] it was 29.5% (inactive); in test [11], 20.3% (inactive); in [12], 15.4% (inactive). The inhibition of aggregation in [2] is 16.4% (inactive). Also, the nuclei count came out at 100% in test [2] and 114% in test [3]. The z-score is -0.205 in test [4] (setting [13]), 0.979 in test [4] (setting [14]) and 0.055 in test [4] (setting [15]). For the same compound, in test [6], the fluorescence slope is -0.552 (inactive). In addition, the NADPH fluorescence slope in test [7] was -4.6e-05 (inactive). For the same compound, the slope in test [8] was 0.00509 (inactive). Moreover, the outcome in [9] was inactive.
